# PubChem BioAssay (NCATS)
# Results filed as inconclusive are left out. Activity calls are given as the source filed them. Unless noted, calls come from the whole dose curve; as a rule, active = well fitted activation curve with a large enough effect; inconclusive = small, poorly fitted or top-dose-only effect; inactive = no such curve, though single readings can be large or run the other way.
# Biological target: Cytochrome P450 3A4 (Homo sapiens) (UniProt P08684)
# Assay: qHTS Assay for Activators of Cytochrome P450 3A4 (AID 885); note: nearly all actives have a fitted effect of over 65% in size
# Settings: recombinant CYP3A4, Luciferin-PPXE luminescence, 60 min; series mostly up to 57.1 µM; activity change, positive = activation: at the top concentration
# Method in brief: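 Human CYP3A4 dealkylates Luciferin-PPXE to luciferin, which luciferase detection converts to light. Substrate was at its KM (25uM), buffer 200mM KPO4, reaction 60 min at RT.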
# Cytochrome P450 3A4 (Homo sapiens), sequence (P08684 whole entry, looked up): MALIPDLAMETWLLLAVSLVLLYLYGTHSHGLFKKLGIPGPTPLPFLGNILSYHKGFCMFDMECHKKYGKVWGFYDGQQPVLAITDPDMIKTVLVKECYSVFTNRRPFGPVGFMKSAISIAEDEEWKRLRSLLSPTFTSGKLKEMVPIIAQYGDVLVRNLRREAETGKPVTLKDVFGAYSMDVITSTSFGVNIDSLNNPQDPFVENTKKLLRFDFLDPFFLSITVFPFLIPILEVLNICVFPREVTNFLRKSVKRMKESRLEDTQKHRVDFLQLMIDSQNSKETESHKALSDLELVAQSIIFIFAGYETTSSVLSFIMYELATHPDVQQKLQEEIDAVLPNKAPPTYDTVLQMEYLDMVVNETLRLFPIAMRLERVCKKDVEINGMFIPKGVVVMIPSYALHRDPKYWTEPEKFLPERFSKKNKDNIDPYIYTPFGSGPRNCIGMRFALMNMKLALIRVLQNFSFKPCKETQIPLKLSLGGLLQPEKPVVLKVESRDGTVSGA
SMILES,Potency,"activity change, positive = activation"
Cc1cc(C(C)(C)C)c(O)c(C)c1CC1=NCCN1,inactive,–
O=C(C1CCCCC1)N1CC(=O)N2CCc3ccccc3C2C1 (configuration not stated),–,-32.1% (inactive)
O=c1c(O)c(-c2ccc(O)c(O)c2)oc2cc(O)cc(O)c12,–,-74.4% (inactive)
Cc1cc(C(C)(C)C)cc(C)c1CC1=NCCN1,–,-32.2% (inactive)
COc1ccc(C2CNC(=O)C2)cc1OC1CCCC1 (configuration not stated),–,-32.3% (inactive)
C[C@](N)(Cc1ccc(O)c(O)c1)C(=O)O,–,-51% (inactive)
Cn1ccc2cc3c(cc21)CCN3C(=O)Nc1cccnc1,–,-83.5% (inactive)
Cc1ccccc1N1C(=O)c2cc(S(N)(=O)=O)c(Cl)cc2NC1C (configuration not stated),inactive,–
Fc1ccc([C@@H]2CCNC[C@H]2COc2ccc3c(c2)OCO3)cc1,–,-65.5% (inactive)

# System: not listed separately
# Assay: qHTS Assay for Identification of Small Molecule Antagonists for NFkB Signaling Pathway (AID 895; active = well fitted inhibition curve with a large enough effect in the signal ratio, with a control signal flat, not every such curve was filed as active; the % refers to the signal ratio; note: potency is the fitted concentration of half-maximal effect; for activity change, negative = inhibition: % is set by controls: 0 for no effect and ±100 for the full control effect)
# Settings: NFkB beta-lactamase reporter cells, FRET ratio 460/530, stimulated with 10 pM TNF alpha; series mostly up to 38.3 µM; activity change, negative = inhibition: at the top concentration
# Method in brief: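 ME-180 NFkB-bla cells (beta-lactamase under NFkB response element), plated overnight, treated with compound then 10 pM TNF alpha (about EC50) for 5 hrs at 37 C. LiveBLAzer FRET read at 460/530 nm emission, 405 nm excitation.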
SMILES,"activity change, negative = inhibition",Potency
O=C(C1CCCCC1)N1CC(=O)N2CCc3ccccc3C2C1 (configuration not stated),-0.865% (inactive),–
CN(C)c1nc(N(C)C)nc(N(C)C)n1,-11.1% (inactive),–
O=C1c2c(O)ccc(O)c2C(=O)c2c(NCCNCCO)ccc(NCCNCCO)c21,–,2 µM (active)
CCOC(=O)C(C)(C)Oc1ccc(Cl)cc1,14.4% (inactive),–
COc1ccc(C2CNC(=O)C2)cc1OC1CCCC1 (configuration not stated),-19.2% (inactive),–
C[C@](N)(Cc1ccc(O)c(O)c1)C(=O)O,10.8% (inactive),–
Cn1cnc2c1c(=O)[nH]c(=O)n2C,1.79% (inactive),–
Nc1nnc(-c2cccc(Cl)c2Cl)c(N)n1,-6.49% (inactive),–
